According to PubChem BioAssay AID1487 (National Center for Advancing Translational Sciences (NCATS), 2009):
Among all 200,000 compounds or so, about 25 (0.01%) were called active. Not shown: some 23% with an inconclusive outcome. Calls follow the shape of the dose curve; as a rule, active = well fitted inhibition curve with a large enough effect in the signal ratio, with a control signal flat (not every such curve was filed as active); inconclusive = small, poorly fitted or top-dose-only effect, or effect the other way, or a change in a side signal; inactive = flat fitted curve, though single readings scatter; the % refers to the signal ratio. What follows is part of a selection rich in actives, with near analogues and random picks from the rest.

Experiment: qHTS Assay for Modulators of Lamin A Splicing
Conditions: HeLa LMNA splicing GFP/RFP minigene ratio, 48 h; series mostly up to 46 µM; ratio change, negative = inhibition: at the top concentration
Description: NCGC Assay Overview: Hutchinson-Gilford Progeria Syndrome (HGPS) is a pediatric premature aging disease caused by a spontaneous mutation in the lamin A/C (LMNA) gene. The mutation activates a cryptic splice site in the LMNA pre-mRNA which results in production of a pre-lamin A protein that cannot be processed properly. The mutant protein accumulates in the nucleus and negatively affects numerous cellular functions. Correction of the splicing defect in HGPS patient cells using a targeted oligonucleotide (exo11) leads to reversal of the cellular disease phenotypes. To identify small molecule modulators of aberrant LMNA splicing, a homogenous assay was constructed in HeLa cells that used a GFP containing minigene to report on correction of aberrant splicing in lamin A and a RFP (DsRed2) to report on cell viability, uniformity and nonspecific effects on the assay signal. This assay was adapted to laser-scanning microplate cytometry (Acumen, TTP Labtech) where miniaturization of the assay to a 1,536-well plate format was possible. References: Bowen, W. P.; Wylie, P. G. Application of Laser-Scanning Fluorescence Microplate Cytometry in High Content Screening. Assay Drug Dev Technol 2006;4:209-221. Scaffidi P, Misteli T. Reversal of the cellular phenotype in the premature aging disease Hutchinson-Gilford progeria syndrome. Nat.
NCGC Assay Protocol Summary: Reagents/Controls: Stable clones expressing DsRed2 and lamin A-EGFP were generated by Cell and Molecular Technologies in S3 HeLa cells. HeLa cells were prepared for the assay when they were 70-90% confluent. The cells were counted and resuspended in Opti-MEM I (no phenol red; Gibco), 2% FBS, 1% penicillin/ streptomycin (Gibco) at concentration of 120 cells/uL concentration. The suspension was passed through a Falcon basket filter with pore size 40um (Beckton Dickson). Control titrations: column […] 1536-well plate contained a sixteen point titration (1:2 dilutions) in duplicate of ancitabine (Sigma: A8598) beginning at 40 uM final concentration. Column 2 contained a sixteen point titration (1:2 dilutions) of cycloheximide beginning at 1.4 mM final concentration. Column 3 contained ancitabine at 40 uM and column 4 contained was the vehicle control (0.5% DMSO final concentration). Assay Steps: 5 uL of HeLa cells were plated in Aurora LoBase black clear bottom (cyclic-olefin polymer) 1536-well plates at a final density of 600 cells/well. Controls and library compounds were added with a 1536-well pin array using the Kalypsys pin-tool. The plates were then incubated for 48 hrs in a cell-culture incubator (37 °C; 5% CO2, 98% humidity). Following incubation the plates were read on the Acumen Explorer using the 488 nm laser. Data was collected on objects between 10 and 100 um in size. Cell objects were defined by a 15 um width x 10 um depth filter. The ratio of the total object intensity in PMT1 (500-530 nm emission; GFP) over PMT3 (575-640 nm emission; RFP) was calculated for analysis. Keywords: NIH Roadmap, MLSCN, MLI, MLSMR, qHTS, NCGC, lamin A, Progeria, RNA splicing.
% is scaled to controls: 0 for no effect and ±100 for the full control effect.

Ratio change, negative = inhibition, inactive:
COc1cccc(NC(=O)CS(=O)(=O)c2cn(CC(=O)N3CCOCC3)c3ccccc23)c1 10.8% [at 9.22 µM], Cc1ccc(Cl)cc1N1CCN(C(=O)c2cnc3c(-c4ccc(F)cc4)c(C)nn3c2C)CC1 2.41%, Cc1ccc(/C([O-])=C(/C(=S)NCc2ccco2)[n+]2ccccc2)cc1[N+](=O)[O-] 1.77%, COCCCNC(=S)NCCNc1nc2cc(C)c(C)cc2cc1C#N -12%, CC(C)C(=O)Nc1ccc2oc(=O)ccc2c1 7.65%, COc1cccc(NC(=S)N(Cc2ccc(C)cc2)Cc2ccccn2)c1 -5.44%, COc1ccc(CNC(=O)C2=Cc3cccc(OC)c3OC2)cc1OC -0.906%, Cc1ccccc1OCCSc1nc2ccc(NC(=O)c3ccco3)cc2s1 -7.54%, Cc1cccc(Cn2c(CN3CCC(C(=O)NCc4ccccc4Cl)CC3)cc3ccccc32)c1 0.813%, CN(C(=O)CSc1nncc2ccccc12)C1CCCCC1 -27.8%, CCc1ccc(NS(=O)(=O)c2ccc3[nH]cc(C(=O)NCCc4cccc(C)c4)c(=O)c3c2)cc1 -2.18%, Cc1cc(NC(=O)CSc2nc3c(cc2C#N)CCCCC3)no1 16.5%, Cc1cccc(NC(=O)N2CCC(CN3CCc4ccccc4C3)CC2)c1C 3.54%, CC(=O)c1sc(NC(=O)C2=NN(c3ccccc3)C(=O)CC2)nc1C -12.7%, CN(C)S(=O)(=O)c1ccc(NC(=O)COC(=O)Cn2[nH]c(=O)c3ccccc3c2=O)cc1 5.82%, CCc1ccc(C2C(C(=O)Nc3ccccc3)=C(C)Nc3c(C(=O)Nc4ccc(C)cc4)cnn32)cc1 (configuration not stated) -11.7%, COc1cc(/C=N/Nc2ccc(C)cc2)cc(Br)c1O 10.1%, COc1ccc(NC(=O)c2sc3nc(-c4cc5cccc(OC)c5oc4=O)[nH]c(=O)c3c2C)cc1 13%, Cc1csc(CN(C)C(=O)CC2C(=O)NCCN2CC(C)(C)C)n1 (configuration not stated) 12.3%, O=C(Oc1cccc(NC2=NS(=O)(=O)c3ccccc32)c1)c1ccncc1 -3.46%, Cc1csc(NC(=O)Nc2ccccc2[N+](=O)[O-])n1 2.56%, Cc1cnc(C(=O)OCC(=O)N2CCc3ccccc32)cn1 1.94% [at 9.22 µM], O=C(Nc1ccccc1C(=O)O)c1cc(S(=O)(=O)N2CCCCC2)cs1 5.58%, Cc1nnc(SCC(=O)NNC(=O)c2ccc(Cl)cc2)n1CC1CCCO1 (configuration not stated) -6.72%, COCCN(C(=O)c1ccccc1F)c1c(N)n(Cc2ccccc2)c(=O)[nH]c1=O -12.5%, O=C(CNC(=O)c1cc(=O)[nH]c2ccccc12)Nc1ccc(F)c(F)c1 3.5% [at 9.22 µM], COc1cc(NS(=O)(=O)c2ccc3c(c2)OCC(C(=O)N2CCCC2)O3)cc(OC)c1 (configuration not stated) -0.229%, CC1CN(/C=C/C(=O)C(F)(F)F)CC(C)O1 (configuration not stated) -0.822%, O=[N+]([O-])c1cc([N+](=O)[O-])c2cccnc2c1O 1.6%, CC1CCCCN1CCCNC(=O)Cn1ncc2c([nH]c3ccccc32)c1=O (configuration not stated) 14.4%, Cc1nc(N2CCCCC2)sc1C=O -9.95%, CC(C)(C)NC(=O)COC(=O)c1cc(Cl)ccc1[N+](=O)[O-] -6.76%, CCCN(CCC)CCNC(=O)c1ccc2c(c1)NC(=O)C(CS(=O)(=O)Cc1cccc(Br)c1)N2 (configuration not stated) -3.12%, CCN(CC)c1nn2c(=O)c(C(=O)NCCc3ccccc3)cnc2s1 2.29%, O=C(Nc1nnc(-c2ccco2)o1)c1ccc(S(=O)(=O)N2CCOCC2)cc1 16.1% [at 9.22 µM], O=C(CN(c1cccc(Cl)c1)S(=O)(=O)c1ccccc1)NN=C1CCCC1 14.5%, CCCN(CCC)CCCNC(=O)CNC(=O)c1nn(-c2ccc(OC)cc2)c(=O)c2ccccc12 -3.09%, O=C(Nc1nnc(S(=O)(=O)N2CCOCC2)s1)c1cccc(Br)c1 13.8%, COc1cccc(C(O)Cc2nc3ccccc3n2C)c1OC (configuration not stated) -1.35%, Cc1ccc(C)c(N2CCN(S(=O)(=O)c3ccc4c(c3)C(C(C)C)C(=O)N4)CC2)c1 (configuration not stated) -10.7%, CCOc1ccccc1/C=N/NC(=O)CNC(=O)COc1ccccc1 19.6%, O=C(Nc1ccccc1F)C(c1ccccc1)N1Cc2ccccc2C1=O (configuration not stated) 18.7%, Cc1ccc(C)c(-n2nnnc2SCC(=O)c2c(N)n(C)c(=O)n(C)c2=O)c1 -17.5% [at 9.22 µM], COc1ccc2ncc3c(-c4ccc(C)c(C)c4)nn(CC(=O)NC4CCCC4)c3c2c1 -11.7%, COc1cc(/C=C/C(=O)OCC(=O)N2CCOCC2)ccc1OCC#N -0.73%, CN(C)S(=O)(=O)N1CCN(c2ccc([N+](=O)[O-])cc2)CC1 10.9% [at 9.22 µM], O=C(C1COc2ccccc2O1)N(Cc1cccnc1)c1nc2c(F)cc(F)cc2s1 (configuration not stated) -5.27%, O=C(CCSCc1cccc(F)c1)NCc1ccccc1 30.8%, COc1ccccc1NC(=O)C1=C(C)Nc2nc(SCC(=O)c3ccc(C)cc3)nn2C1c1ccccc1C (configuration not stated) 17.2%, COc1ccc(N(CC(=O)NC2CCCC2)C(=O)CS(=O)CC(=O)Nc2ccc3c(c2)OCO3)cc1 (configuration not stated) 16.3%, Cc1ccc(S(=O)(=O)NC(=O)N2CCCN(Cc3ccc(F)cc3)CC2)cc1 -2.61%, COc1cc(CN(C(=O)c2ccccc2Br)c2ccccn2)cc(OC)c1OC 4.95%, COc1ccc(NC(=O)c2ccccc2CC[N+](=O)[O-])cc1 -5.14%, COc1ccccc1CN(C)c1nnnn1-c1ccccc1 -21.9%, S=c1[nH]nc(-c2cccs2)n1/N=C/c1cccs1 21.8% [at 9.22 µM], CC1CCN(C(=S)c2cccc([N+](=O)[O-])c2)CC1 -6.14%, C/C(CC(=O)Nc1ccc(C)cc1C)=N\NC(=O)C(C)C 0.278%, CC(C(=O)N=Nc1c(O)n(C)c2ccc(Br)cc12)n1cnc2ccccc2c1=O (configuration not stated) -4.31%, OCC1(CCOc2ccccc2)CCN(Cc2cn[nH]c2-c2ccccc2)CC1 19.2%, O=C1CCC/C(=N\NC(=O)NC2CCCCC2)C1 -17.2%, Cc1c(Cl)cccc1NC(=S)N(Cc1ccccc1)Cc1cccnc1 -24.9%, Cc1cccc(Oc2c([N+](=O)[O-])c(=O)n(C)c3ccccc23)c1 4.53%, CC1(C)CC(=O)c2cnc3nc4ccccc4n3c2C1 0.78%, CC(=O)NCC(=O)N1CCCC(C(=O)c2ccc3c4c(cccc24)CC3)C1 (configuration not stated) 9.21%, O=C(NCCc1ccccc1)c1cnc2sc(N3CCCC3)nn2c1=O 15.1%, COc1ccc(CNS(=O)(=O)c2cc3c4c(c2)CCN4C(=O)CC3)cc1 -8.87%, CC(C)CNc1ncnc2c1nnn2C 14%, COCC(C)NCc1cc(Br)ccc1OC (configuration not stated) 3.32%, Cn1c(N)c(C(=O)COC(=O)c2ccccc2NCc2ccco2)c(=O)n(C)c1=O 9.32%, Cc1c(CCOC(=O)c2cc([N+](=O)[O-])ccc2Cl)sc[n+]1CCCCS(=O)(=O)[O-] 11.9%, O=C(COc1ccc(-c2ccccc2)cc1)NN=C1CCCC1 -19.6%, CC(=O)NC(Cc1ccc(F)c(F)c1)C(=O)NC1CCN(c2nnnn2-c2ccccc2)CC1 (configuration not stated) 7.55%
